Measurements from PubChem BioAssay (NCI).
This is part of a sample that, as a whole, favours compounds with a hit. Of some 83,000 tested, about 20% had one in any assay.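 Note: values are percent growth. 100 is the growth of untreated cells, values between 100 and 0 indicate rising inhibition; between -100 and 0 indicates cell death.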 A number with no mark means an inactive call. Active and inactive are the calls of the source. Rule for the calls: active = growth percent below 10; inactive = the rest.

test system: HL-60(TB) leukemia; experiment: NCI-60 one-dose screen, 48 h (100 = growth as untreated, 0 = no growth, -100 = all killed); settings: 10 µM unless noted

Row | Compound | growth
1 | O=C1C=CN2C(=O)CC=CC2[C@@H]1O (stereo not given in full) | 98.1%
2 | Cc1ccn2c3c(c(C(=O)O)c2c1)C(=O)c1ccccc1C3=O | 73.2%
3 | Cc1nc2sc(C(=O)Nc3ccccc3Cl)c(N)c2cc1C(C)O (stereo not given) | 58.8%
4 | CC(C)CCC[C@@H](C)[C@H]1CCC2C3=CCn4c(=O)ccc(=O)n4C3CC[C@@]21C (stereo not given in full) | -43.3% (active)
5 | CCN1CCN(C(=O)[C@]23CCC(C)(C)C[C@@H]2C2=CC[C@@H]4[C@@]5(C)C/C(=C/c6cccnc6)C(=O)C(C)(C)[C@@H]5CC[C@@]4(C)[C@]2(C)CC3)CC1 | -37.3% (active)
6 | Cc1nnc(N/N=C/c2ccc([N+](=O)[O-])o2)[nH]c1=O | -34.8% (active)
7 | CSc1nc(=O)n(Cc2ccc(F)cc2)c(=O)n1Cc1ccc(C)cc1 | 90%
8 | O=C(/C=C/C(=O)c1ccccc1)c1ccccc1 | 57.3%
9 | COc1ccc2c(c1)OC13Oc4cc(OC)ccc4C=C1CCCCC3=C2 | 104%
10 | c1ccc2c(-c3nc4ccccc4[nH]3)cccc2c1 | -3.88% (active)
11 | COc1cc2c(Nc3ccc(S(N)(=O)=O)cc3)ncnc2c(OC)c1OC | 91.5%
12 | Cc1nc2cccc(NCCCCC(=O)NO)c2c(=O)n1-c1ccccc1 | 42.8%
13 | CC(C)Cn1cnc2c(NCn3nc(-c4cc(Cl)cc(Cl)c4Cl)n(/N=C/c4ccc(Cl)cc4)c3=S)nc3ccccc3c21 | 93.3%
14 | CNCCCn1c2c(c3ccc([N+](=O)[O-])cc3c1=O)C(=O)c1cc(OC)cnc1-2 | -32.3% (active)
15 | CCOC(=O)C1=CCC(n2cc(C)c(=O)[nH]c2=O)O1 (stereo not given) | 89.8%
16 | c1cnc2n[nH]c(Nc3ncnc4c3sc3ncccc34)c2c1 | 96.8%
17 | COc1cc(/C=C/C(=O)c2ccc(F)cc2)ccc1OCCCCCOc1cc2c(cc1OC)C(=O)N1CCCC1C=N2 (stereo not given) | -37.2% (active)
18 | COc1ccc(NC(=O)CCn2cnc3c(cc(-c4ccccc4)n3-c3ccccc3)c2=O)cc1 | 95.9%
19 | CCCCCCCCO | 93.8%
20 | CN1CCN(Cc2ccc(NC(=O)c3nc4ccc5[nH]ncc5c4c4c3CCCC4)cc2C(F)(F)F)CC1 | -57.4% (active)

Row | Compound | growth
21 | CC1=Nc2cnc(Nc3ccc(N4CCCCC4)cc3)nc2Nc2ccccc21 | 28.1%
22 | CCOc1ccc(C(=O)O)cc1 | 103%
23 | COc1ccc(-c2nn(-c3ccc(NC(=O)Nc4ccc(Cl)c(Cl)c4)cc3)cc2-c2ccncc2)cc1Cl | 5.24% (active)
24 | CC1(C)N=C(N)N=C(N)N1c1cccc(CCCCc2ccccc2)c1 | -76% (active)
25 | O=C(N/N=C/c1ccccc1O)c1ccccc1Nc1ccnc(C(F)(F)F)c1 | 7.92% (active)
26 | CCOc1ccc(-n2nc(C(=O)NCc3ccccc3OC)nc2-c2cc(OC)c(OC)c(OC)c2)cc1 | 19.1%
27 | COc1ccccc1C1=C(Br)C(=O)c2nc(C)ccc2C1=O | 44.4%
28 | O=C(O)CSCC(=O)Nc1cc(C(F)(F)F)ccc1Cl | 102%
29 | CC(=O)Oc1cc(OC(C)=O)c2ccccc2c1OC(C)=O | 23.3%
30 | O=S(=O)(Cc1ccc(Cl)cc1Cl)c1ccc(Cl)cc1 | 10.5%
31 | CCOC(=O)c1ccccc1-c1c2ccc(=[N+](C)C)cc-2oc2cc(N(C)C)ccc12 | -14.3% (active)
32 | COc1cc(CNc2ccccc2C(=O)N2CCN(C(=O)c3cc(-c4cc(OC)c(OC)c(OC)c4)n4nc(-c5ccccc5)cc4n3)CC2)cc(OC)c1OC | 34.7%
33 | O=C(O)c1cccnc1Br | 110%
34 | S=C(Cc1ccc(-c2ccccc2)cc1)N1CCOCC1 | 98.9%
35 | C=C(C)[C@@H]1CC[C@]2(C)[C@H](CC[C@@H]3[C@@H]([C@@](C)(O)CCC=C(C)C)CC[C@]32C)[C@@]1(C)CCC(=O)O | -24.1% [100 µM] (active)
36 | CCn1c(CSc2nc3ccccc3c(=O)n2CCc2ccccc2)n[nH]c1=S | 90.9%
37 | CCCCN(CCCC)CCC(O)c1cc2ccc(C(F)(F)F)cc2c2cc(C(F)(F)F)ccc12 (stereo not given) | 49.8%
38 | COc1cc2nccc(Oc3ccc(NC(=O)C4(C(=O)Nc5c(F)cc(F)cc5F)CC4)cc3)c2cc1Oc1ccc(N)cn1 | 38.3%
39 | COc1c(C(=O)/C=C/c2ccc(C)o2)c(O)cc2occc12 | 44.6%
40 | CCOC(=O)c1c(-c2cc(OC)c(OC)c(OC)c2)csc1N | 96.3%
